High-throughput results deposited in PubChem by National Center for Advancing Translational Sciences (NCATS).
Gal4-VP16 FLuc: VP16 counterscreen qHTS for inhibitors of ROR gamma transcriptional activity; Drosophila S2 Gal4-VP16 UAS-luciferase, luminescence, 20 h; Potency, µM (highest dose often 53.6 µM), without a hit: at the top dose activity, negative = inhibition, most hits filed as inhibitors; hit rate 3.5% among 310,000;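 note: Gal4-VP16 expression switched on by copper sulfate through the metallothionein promoter; nearly all actives have a fitted effect of over 50% in size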
RORgamma inh: qHTS for inhibitors of ROR gamma transcriptional activity | Nuclear receptor ROR-gamma (Mus musculus), P51450 | Drosophila S2 Gal4-RORgamma UAS-luciferase reporter, 20 h | Potency, µM (series often up to 53.6 µM), for inactives: at the highest dose activity change, negative = inhibition, usual class: inhibitors | hit rate 5.4% among 310,000 | AID 2551, 2010; note: nearly all actives have a fitted effect of over 60% in size
Target sequence (P51450 whole entry, looked up, the tested form may be a part): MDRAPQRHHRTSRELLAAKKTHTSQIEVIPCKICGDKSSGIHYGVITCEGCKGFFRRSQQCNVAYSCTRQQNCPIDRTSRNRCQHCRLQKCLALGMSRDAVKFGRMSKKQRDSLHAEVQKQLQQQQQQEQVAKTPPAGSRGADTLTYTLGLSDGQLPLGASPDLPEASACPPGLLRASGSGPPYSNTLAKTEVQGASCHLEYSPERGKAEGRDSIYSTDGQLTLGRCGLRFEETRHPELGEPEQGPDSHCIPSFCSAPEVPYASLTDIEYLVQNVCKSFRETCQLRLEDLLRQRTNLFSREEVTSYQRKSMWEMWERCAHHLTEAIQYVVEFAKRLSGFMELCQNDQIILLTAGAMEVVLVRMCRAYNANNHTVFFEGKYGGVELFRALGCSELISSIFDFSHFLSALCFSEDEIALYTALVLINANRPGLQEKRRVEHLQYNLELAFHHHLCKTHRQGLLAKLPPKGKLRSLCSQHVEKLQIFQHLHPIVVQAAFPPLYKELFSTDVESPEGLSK
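Schneider cells (Drosophila), stable Gal4 DBD–ROR gamma + UAS-luc; 1 hr cmpd preincubation; Cu2+ induction 700 uM final; 20 hr ambient; luminescence.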
TDP1 cell CPT: qHTS for Inhibitors of human tyrosyl-DNA phosphodiesterase 1 (TDP1): qHTS in cells in presence of CPT; chicken DT40 Tdp1-/-;hTDP1 cells + 20 nM CPT, ATP luminescence, 48 h; Potency, µM (doses to about 46.2 µM), without a hit: top-dose activity change, negative = growth inhibition, actives largely listed as inhibitors; hit rate 12% among 420,000; AID 686979, 2013; note: nearly all actives have a fitted effect of over 55% in size
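Cell growth measured by CellTiter-Glo luminescence after a minimum 48 h, 37 C compound exposure with 20 nM CPT in Tdp1-knockout DT40 cells stably expressing hTDP1, seeded 400/well; qHTS titration format.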
DT40 TDP1 no CPT: qHTS for Inhibitors of human tyrosyl-DNA phosphodiesterase 1 (TDP1): qHTS in cells in absence of CPT; DT40 Tdp1-/- hTDP1 cells, no CPT, ATP luminescence, 48 h; Potency, µM (series often up to 46.2 µM), for the others: top-dose activity change, negative = growth inhibition, usual class: inhibitors; hit rate 15% among 420,000; AID 686978, 2013; note: nearly all actives have a fitted effect of over 55% in size
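A cellular qHTS used chicken DT40 cells lacking endogenous Tdp1 but carrying stably transfected human TDP1. Compounds were applied without camptothecin, and cell growth kinetics were judged by ATP-dependent luminescence after ≥48 hr.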
TDP1 block: qHTS Assay for Inhibitors of Tyrosyl-DNA Phosphodiesterase (TDP1); Tyrosyl-DNA phosphodiesterase 1 (Homo sapiens), Q9NUW8; recombinant TDP1, AlphaScreen DNA substrate cleavage; Potency, µM (series often up to 130 µM), for the others: at the highest dose activity change, negative = inhibition, most hits filed as inhibitors; hit rate 0.28% among 350,000; AID 485290, 2010; note: nearly all actives have a fitted effect of over 40% in size
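AlphaScreen read-out: signal falls as enzyme removes the 3' tyrosine-FITC from a 5'-biotinylated DNA oligo (15 nM, 5 min, RT). Enzyme was E. coli-made recombinant Tdp1 at 1 nM, exposed to compound for 15 min beforehand; beads 10 ug/ml, 10 min.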
An asterisk follows results filed as active; ? = inconclusive; · = no result shown; [ ] = dose if it differs, or a comment. Only some compounds are listed: those with a hit (about 19% of all), similar ones and a draw of the others. Calls come from the whole dose curve; as a rule, active = well fitted curve in the direction sought with a large enough effect; inconclusive = small, poorly fitted or top-dose-only effect, or another doubt; inactive = no such curve, though single readings can be large; an effect the other way counts as inactive or inconclusive. % is set by controls: 0 for no effect and ±100 for the full control effect; potency is the fitted concentration of half-maximal effect.

SMILES | Gal4-VP16 FLuc | RORgamma inh | TDP1 cell CPT | DT40 TDP1 no CPT | TDP1 block
Cc1c(NC(=O)C23CC4CC(CC(Br)(C4)C2)C3)c(=O)n(-c2ccccc2)n1C | -6.7% | 9.3% | 0.2% | 13.0% | 4.5%
COc1ccc(S(=O)(=O)N(C)C[C@H]2Oc3ccc(NS(=O)(=O)c4c(C)noc4C)cc3C(=O)N([C@H](C)CO)C[C@@H]2C)cc1 | · | · | -18.1% | -9.0% | 1.2%
Cc1nnc(N/N=C\c2ccc(-c3ccccc3[N+](=O)[O-])o2)n1N | ? | ? | ? | ? | 6.8%
CCOC(=O)c1cc2c(=O)n3cccc(C)c3nc2n(Cc2ccco2)c1=NC(=O)c1ccc(C)cc1 | · | · | -3.0% | -5.0% | ·
COc1cc(C2NCCc3c2[nH]c2ccccc32)ccc1OC(C)C (stereo not given) | -11.9% | -15.2% | · | · | 2.9%
CC(=O)NCC1COc2ccccc2O1 (stereo not given) | 0.0% | -17.7% | 4.9% | -7.1% | ·
O=C(NCc1cc(C(F)(F)F)ccc1Cl)c1cccc2c1C(=O)c1ccc(N3CCC(N4CCCCC4)CC3)cc1S2(=O)=O | · | · | 5.17µM* | 2.91µM* | ·
COc1cccc(-n2c(=O)c3c(C)c(C(=O)N(C)C)sc3n(CC(=O)NCC3CCCO3)c2=O)c1 (stereo not given) | -7.9% | 0.2% | 5.5% | 8.2% | 1.1%
CCn1c(=O)c2sccc2n2c(CCC(=O)Nc3ccc(OC)c(Cl)c3)nnc12 | · | · | -15.0% | -13.4% | 0.0%
CCC(C)Nc1nc(-c2cccc(OC)c2O)nc2ccccc12 (stereo not given) | -13.9% | 16.4% | ? | ? | 11.6%
CCOC1(OCC)N=C(N)C2(C#N)C(c3cccc(OC)c3OC)C12C#N (stereo not given) | -5.3% | -15.3% | -7.0% | -17.6% | 5.2%
O=C(Nc1ccccc1)C1CCN(C(=O)c2ccco2)CC1 | -1.3% | 8.9% | 1.8% | 1.8% | ·
CCCCNS(=O)(=O)c1ccc(N2CCCCS2(=O)=O)cc1 | · | · | ? | 23.1µM* | 6.2%
CN1C(=O)C(C)(C)c2cc(S(=O)(=O)NCC(=O)NCc3ccccc3)ccc21 | 1.1% | -22.5% | -21.6% | -0.7% | ·
Cc1ccc(C(=O)N(CN2CCCC2=O)c2ccccc2)cc1C | -1.7% | 2.8% | ? | ? | 2.1%
Cc1cc(C)cc(NC(=S)N2CCN(c3ncccn3)CC2)c1 | ? | 14.1µM* | -6.6% | ? | 0.0%
Nn1cnc2c(c1=O)C1(CCCCC1)Cc1ccccc1-2 | -1.6% | 26.2% | 9.2µM* | 8.2µM* | 10.7%
O=C(CN(Cc1ccco1)C(=O)CNS(=O)(=O)c1ccc(Cl)cc1)NCc1ccco1 | 0.2% | 25.5% | ? | -7.1% | 2.4%
CCC1=C(OC(=O)N(CC)CC)N2C(=O)OC(=NCC3CC3)[C@]2(Cc2ccccc2)[C@H]2C1=CC[C@H]1C(=O)N(CC(=O)OC)C(=O)[C@H]12 | -3.8% | 43.9% | ? | ? | 8.1%
Cc1ccc(-n2c(-c3ccc(Cl)cc3Cl)n[nH]c2=S)cc1 | 5.01µM* | 3.16µM* | -7.2% | -24.9% | ·
Cc1nc(NCc2ccccc2)c2nc(-c3ccccc3)n(CCCN(C)C)c2n1 | -7.1% | -19.4% | · | · | 5.7%
Cc1ccc(S(=O)(=O)/N=C2\C=C(Nc3cccc(C(=O)O)c3)C(=O)c3ccccc32)c(C)c1 | ? | ? | ? | ? | 9.4%
COc1ccc(-c2nc3ccc(C)cn3c2Cc2cccc(Cl)c2)cc1OC | · | · | ? | 18.4µM* | ·
C=CC[C@@H](CC(=O)N[C@H](CO)Cc1ccccc1)C(=O)N[C@@H](C)COC(=O)[C@@H](CC=C)Cc1ccc(F)cc1 | · | · | ? | 18.4µM* | 0.5%
O=C(COc1cc2oc(=O)c3c(c2cc1Cl)CCCC3)NCC1CCC(C(=O)O)CC1 (stereo not given) | -14.2% | -10.6% | 7.1% | 1.5% | 4.8%
SMILES | Gal4-VP16 FLuc | RORgamma inh | TDP1 cell CPT | DT40 TDP1 no CPT | TDP1 block
CCCCCC(=O)Nc1ccc(C(=O)COC(=O)Cn2cnc3c2c(=O)n(C)c(=O)n3C)cc1 | · | · | -1.5% | 2.4% | -3.1%
COc1ccccc1NC(=S)N(CCN1CCCCCC1)Cc1cccs1 | -14.7%[10 µM] | 14.1µM* | ? | 9.2µM* | 5.3%
COC(=O)c1[nH]c2cccc(OC)c2c1NC(=O)CCN1CCC(C)CC1 | -2.3% | -27.3% | ? | ? | -6.3%
Cc1ccc(N(CC(=O)Nc2c(C)cccc2C)S(C)(=O)=O)cc1 | 3.0% | -12.5% | -5.4% | -16.5% | ·
c1ccc(CCSc2ncnc3nc[nH]c23)cc1 | ? | ? | 16.4µM* | 8.2µM* | 5.1%
Cc1c(C(C)C)c(=O)n(-c2ccc(S(=O)(=O)NC3CCCCC3)cc2)n1C | 11.2µM* | ? | 5.8µM* | 5.17µM* | 8.1%
CC(C)N(C)CCOC(=O)/C=C/c1ccccc1 | 13.6% | -9.2% | -21.3% | -8.1% | 2.8%
Nc1c(C(=O)NC2CCCCC2)c2nc3ccccc3nc2n1/N=C/c1ccco1 | ? | 12.6µM* | · | · | 4.2%
COc1ccc(Nc2c3c(nc4ccc(C)cc24)CCC3)cc1 | 11.5% | -39.0% | ? | ? | ·
CN(C)CCNC(=O)c1ccc2c(c1)N(Cc1c(F)cccc1Cl)C(=O)c1ccccc1S2 | · | · | 16.4µM* | 23.1µM* | 2.3%
Cn1c(=O)c2c(nc(N3CCN(Cc4ccccc4)CC3)n2CCCc2ccccc2)n(C)c1=O | -3.1% | 1.5% | 11.6µM* | 18.4µM* | 2.1%
Cc1oc2c(c1C(=O)Nc1cccc3ccccc13)CCCC2 | 6.0% | 2.0% | 10.3µM* | 13µM* | 1.0%
Clc1ccc(Oc2nc3ccccc3n3cccc23)cc1 | 13.5% | ? | -29.4% | -25.0% | 0.0%
CCCCNC(=O)CCCn1c(=O)c2ccccc2n(Cc2cccc(Cl)c2)c1=O | · | · | 23.1µM* | 23.1µM* | -2.7%
CCC1CCCCN1CCCNC(=O)c1ccc2c(c1)N(Cc1cccc(C)c1)C(=O)c1ccccc1S2(=O)=O (stereo not given) | · | · | 16.4µM* | ? | 1.2%
COc1ccc2[nH]c3c(c2c1)CCN1C(=O)N([C@@H](C)C(=O)NCCc2ccc(F)cc2)C(=O)[C@]31C | 15.7% | -1.4% | 23.1µM* | 7.31µM* | ·
C=CCn1c(SCC(=O)N(CCO)CCO)nc2sc3c(c2c1=O)CCC3 | -5.8% | ? | -1.8% | 12.2% | 1.6%
Cc1noc(C)c1-c1ccc(C(=O)Nc2ccc(C(C)C)cc2)c2occc12 | · | · | 11.6µM* | 10.3µM* | ·
CCCCC[C@@H](C)N1C[C@H](COCc2ccccc2)Oc2cc(N3CC[C@H](N(C)C)C3)ccc2S1(=O)=O | · | · | ? | 18.4µM* | ·
Fc1cccc(Cl)c1Cc1noc(/C=C/c2ccccc2)n1 | 2.3% | 11.3% | -8.8% | -14.2% | -11.5%
CC1CCN(C(=O)CSc2c3c(nc4ccc(Cl)cc24)CCCC3)CC1 | · | · | 20.6µM* | 16.4µM* | 2.3%
O=C(NCc1noc2ccccc12)Nc1ccc(F)cc1F | · | · | 16.4µM* | -68.9% | -3.8%
